Beta cell apopt – beta cell apoptosis inhibition. INS-1E cytokine-induced death, ATP luminescence, 48 h; percent of positive-control rescue, neutral wells zero. protection from apoptosis, % (test concentration not listed). actives 0.8% (n = 300,000). AID 435005;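 active means Every replicate reaches about 75%, or at least half do and their mean reaches it too, limit read from the data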;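 further: 0% = cytokine-treated negative control wells and 100% = positive control rescue; higher means more ATP so stronger rescue from cytokine killing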
697 NFkB inh – lowers PMA/ionomycin-induced NF-kB signal in 697 B cells. actives 0.33% (n = 330,000). 697 B-cell NF-kB luciferase reporter, 16 h. inhibition, % at 4 µM; in the data active means inhibition above about 35%
Gli-Sufu block – Gli-Sufu pathway antagonism. Sufu-KO-LIGHT fibroblasts, Gli luciferase reporter luminescence. inhibition, % at 5 µM. actives 0.74% (n = 340,000);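 active means inhibition above about 55%, limit read from the data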;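 further: 0% = DMSO-treated cells and 100% = wells with medium but no cells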
Jurkat NFkB inh – lowers PMA/ionomycin-induced NF-kB signal in Jurkat cells; PMA/ionomycin-induced NF-kB luciferase reporter, luminescence; inhibition, % at 4 µM; actives 0.53% (n = 330,000); AID 435003; in the data active means inhibition above about 50%
Mdm2 MdmX PPI – human Mdm2/MdmX binding inhibition | AID 485346 | O15151+Q00987 | actives 3% (n = 330,000) | SaOS-2 split-luciferase Mdm2/MdmX complementation, luminescence | inhibition, % at 8 µM;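 active means inhibition of at least 50% at 8 µM in the primary screen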
Target sequence (O15151 whole entry, looked up): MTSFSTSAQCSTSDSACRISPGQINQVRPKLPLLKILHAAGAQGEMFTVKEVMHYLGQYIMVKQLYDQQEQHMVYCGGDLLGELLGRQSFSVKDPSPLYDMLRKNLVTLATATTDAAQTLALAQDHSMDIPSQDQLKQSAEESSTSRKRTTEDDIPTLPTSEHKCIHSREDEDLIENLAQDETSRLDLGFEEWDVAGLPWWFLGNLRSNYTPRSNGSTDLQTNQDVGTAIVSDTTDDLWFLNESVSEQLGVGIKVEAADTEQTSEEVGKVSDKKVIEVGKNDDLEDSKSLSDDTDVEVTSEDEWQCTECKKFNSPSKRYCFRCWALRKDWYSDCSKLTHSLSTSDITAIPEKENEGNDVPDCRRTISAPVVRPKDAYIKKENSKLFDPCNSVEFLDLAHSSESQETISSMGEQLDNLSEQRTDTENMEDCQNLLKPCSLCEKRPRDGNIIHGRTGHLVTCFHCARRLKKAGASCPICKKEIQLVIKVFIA
Target sequence (Q00987 whole entry, looked up): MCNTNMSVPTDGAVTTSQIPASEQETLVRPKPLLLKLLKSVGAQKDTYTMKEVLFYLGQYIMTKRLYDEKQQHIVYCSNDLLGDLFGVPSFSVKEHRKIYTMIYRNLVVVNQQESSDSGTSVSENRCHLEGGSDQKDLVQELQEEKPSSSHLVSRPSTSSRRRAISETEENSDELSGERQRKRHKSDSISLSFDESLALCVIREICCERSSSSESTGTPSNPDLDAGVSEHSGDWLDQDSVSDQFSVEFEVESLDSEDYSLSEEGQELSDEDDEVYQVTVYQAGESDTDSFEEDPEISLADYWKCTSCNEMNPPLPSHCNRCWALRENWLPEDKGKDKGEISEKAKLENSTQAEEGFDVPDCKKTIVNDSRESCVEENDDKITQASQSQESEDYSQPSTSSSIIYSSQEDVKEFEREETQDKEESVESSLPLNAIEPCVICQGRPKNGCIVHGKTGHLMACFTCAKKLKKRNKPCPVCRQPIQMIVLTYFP
Jurkat NFkB conf – inhibitors of the PMA/ionomycin-induced NF-kB reporter in Jurkat cells, retest; AID 435020; inhibition, % at 4 µM; actives 27% (n = 2,700); shares compounds with Jurkat NFkB inh; Jurkat NF-kB luciferase, 16 h;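 active means inhibition reaching about 45% at 4 µM in either replicate, limit read from the data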;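 further: plate controls were PMA/ionomycin stimulated DMSO wells for no effect and unstimulated DMSO wells for full effect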
Numbers without * were called inactive; . = not tested or not shown. This is a sample that favours compounds with a hit; in the whole collection about 4% have one here.

SMILES	Beta cell apopt	697 NFkB inh	Gli-Sufu block	Jurkat NFkB inh	Mdm2 MdmX PPI	Jurkat NFkB conf
Oc1ccc2ccccc2c1-c1sc(Nc2ccccc2)n[n+]1-c1ccc(F)cc1	-7.3	-32.9	3.5	2.2	-27.4	.
Cc1ccc(S(=O)(=O)N2CCN(S(=O)(=O)N3CCCCCC3)CC2)cc1	-4.8	-27.4	3.3	0.2	-20.0	.
COc1ccc(C(=O)Nc2ccc3[nH]c(-c4cccc(OC)c4)cc(=O)c3c2)cc1	5.9	-18.7	-8.8	85.4*	47.7	49.2*
O=C(c1ccccc1)c1cnc(Nc2ccccc2Cl)s1	1.5	-148.7	-117.8	-155.9	-190.1	-71.6
C[C@@H]1COC(=O)[C@H](CC(=O)OC(C)(C)C)C/C=C\C[C@@H](CC(=O)N(CCO)Cc2ccccc2)C(=O)N1	-1.4	-15.1	1.0	-7.0	9.7	.
O=c1c2ccccc2nc2n1CCc1c-2[nH]c2ccccc12	1.0	-175.6	-133.6	-193.5	-83.9	-85.1
CC1CCCC(C)N1CCCNC(=O)c1ccc2c(c1)NC(=O)c1ccccc1S2 (configuration not stated)	-4.6	-39.2	-7.1	-8.2	3.1	.
Cc1c(C)c2ccc(OCC(=O)N(C)C)c(C)c2oc1=O	2.2	-20.6	0.6	-5.8	-28.4	.
COCCN(Cc1cc2cc(C)cc(C)c2nc1Cl)C(=O)Nc1ccccc1	15.7	-27.6	-3.9	46.9	44.6	.
O=C1[C@H]2[C@H](C=CC[C@H]2C(=O)N2CCOCC2)CCN1Cc1ccccc1	-1.7	8.1	-3.9	12.9	-3.3	.
COc1ccc(/C=C2\SC(=S)N(CCCC(=O)N3CCN(C)CC3)C2=O)cc1OC	.	.	-1.7	.	.	.
O=C(Nc1ccc(S(=O)(=O)Nc2ccccc2)cc1)c1ccc(CN2CCOCC2)cc1	3.2	13.5	25.0	64.4*	13.1	64.7*
O=C(c1cc(COc2ccc(F)cc2Cl)on1)N(CCO)Cc1cccs1	-2.8	-15.8	-12.3	2.1	-10.1	.
COc1ccc(C(=O)N/C(=C\c2cn(C)c3ccccc23)C(=O)NCCN2CCOCC2)cc1OC	5.8	-24.0	39.9	7.7	19.2	.
Cc1ccnc(NC(=O)c2oc3ccccc3c2C)c1	9.7	-187.6	-80.4	-168.3	-113.0	-116.5
CCC1CCCCN1C(=O)CCc1nnc(Cc2cc(OC)ccc2OC)o1 (configuration not stated)	-2.5	-40.4	5.3	-20.9	-4.1	.
CCc1cccc2c(C(=O)CN3C(=O)NC4(CCCCCC4)C3=O)c[nH]c12	42.1	-15.4	-6.4	93.9*	19.6	15.8
CSCCC(NC(=O)c1ccccc1Cl)C(=O)N1CCN(c2ccccn2)CC1 (configuration not stated)	-0.2	-10.0	0.8	0.9	35.4	.
CCc1cc2c(=O)nc3n(c2s1)Cc1ccccc1/C3=C(/O)c1cccc([N+](=O)[O-])c1	-1.7	-107.6	2.5	69.2*	18.4	51.3*
Cn1nc([N+](=O)[O-])nc1S(C)(=O)=O	.	-48.4	20.0	35.2	-5.8	.
Cc1nc(CN(C)C(=O)c2cc(COc3ccc4ncccc4c3)on2)cs1	42.3	-13.6	50.3	45.9	0.9	.
C=CCC[C@@H](Cc1ccc(F)cc1)C(=O)OC[C@@H](NC(=O)[C@H](CC=C)CC(=O)N(CCO)Cc1ccccc1)c1ccccc1	-5.7	-20.9	1.8	-5.4	32.0	.
O=C(/C=C/Nc1ccc(F)cc1)c1ccc(Br)cc1	-10.3	-164.4	-116.7	-163.1	-201.2	14.7
COc1ccc(/C=N/NC(=O)CCn2cnc(-c3ccccc3)c2-c2ccccc2)cc1OC	-11.1	-32.6	5.4	63.9*	42.2	20.4
Cc1ncc(CO)c(/C=N/NC(=O)c2ccc(Br)cc2)c1O	23.9	-12.1	.	-16.0	0.3	.
SMILES	Beta cell apopt	697 NFkB inh	Gli-Sufu block	Jurkat NFkB inh	Mdm2 MdmX PPI	Jurkat NFkB conf
C/C(=N\O)c1ccco1	0.5	4.0	-1.8	10.7	-19.9	.
Cc1cccc(OCC(=O)Nc2ccc3c(C)cc(=O)oc3c2)c1	2.5	-4.2	-3.9	-10.8	16.3	.
Cc1cccc(N2CCN(C(=O)c3c(-c4ccccc4)noc3C)CC2)c1C	5.5	-51.0	26.9	68.3*	46.1	40.7
Cc1cccc(N/C=C/C(=O)c2cccs2)c1C	.	-180.1	-73.0	-167.5	-186.8	-13.9
Cc1cccc(NC(=O)CSc2nnc(C3CC3)n2CC2CCCO2)c1 (configuration not stated)	-0.5	6.9	-14.0	-6.9	24.9	.
O=C(NCc1cccnc1)c1ccc(COc2ccccc2Br)o1	2.4	0.6	7.1	71.7*	11.7	-4.8
Cc1ccc2[nH]c(=O)c3cc(C(=O)N(C)Cc4ccco4)sc3c2c1	-5.6	-6.3	1.0	-11.2	19.0	.
CC(C)C[C@@H](CNCC(=O)[C@H](C)NC(=O)c1[nH]cnc1C(=O)N[C@@H](C)CN)NC(=O)c1nc[nH]c1C(=O)N[C@@H](C)C(=O)O	.	.	5.6	.	.	.
CN(C)C(=O)CCc1ccc2c3c([nH]c2c1)[C@]1(C)[C@@H](C(=O)N2CCCCC2)C[C@H](CC(=O)NCC24CC5CC(CC(C5)C2)C4)C(=O)N1CC3	.	-17.1	8.4	.	35.4	.
COc1ccc(C(C)=O)cc1COc1cccnc1[N+](=O)[O-]	-5.8	-17.6	22.2	54.5*	31.8	1.3
COc1ccc(-c2oc3ccc(-c4ccc(OC)nc4)cc3c2-c2ccc(OC)cc2)cc1	9.9	9.5	7.1	12.5	16.2	.
O=S1(=O)C=CC(Nc2cccc(Cl)c2)C1 (configuration not stated)	-6.0	12.2	-1.1	50.3*	-11.5	18.3
O=C(CCCc1ccccc1)c1ccccc1	0.0	-95.8	-82.4	-176.1	-100.2	-100.6
Cc1ccc(C(=O)Nc2ccc3c(c2)nc2n3CCSC2)cc1	1.1	-111.2	-112.4	-171.1	-104.8	-70.7
Nc1ccc(N(CCO)CCO)cc1	-0.8	1.3	-10.7	13.3	4.1	.
COc1ccccc1N1CCN(C(=O)Cn2ncc3c([nH]c4ccccc43)c2=O)CC1	.	-2.7	19.5	16.1	30.2	.
C=CCn1c2ccccc2c(=O)c2cc(C#CC3(O)CCCCC3)ccc21	6.3	-231.1	-28.3	-276.5	-37.6	-89.1
Cc1onc(-c2ccccc2Cl)c1C(=O)NCc1cccnc1	-4.0	-0.6	5.2	-9.4	-23.3	.
CCc1cccc2c(C(=O)CN3C(=O)NC4(CCCCC4)C3=O)c[nH]c12	-17.0	-15.0	1.6	6.3	5.7	.
CCCCn1c(N)c(N(CC(C)C)C(=O)CSC(C)C(=O)Nc2cc(C)on2)c(=O)[nH]c1=O (configuration not stated)	-2.2	12.6	-1.9	12.3	19.1	.
O=C(/C=C/Nc1ccc(F)c(F)c1)c1cccs1	-0.3	-240.0	-9.6	-181.6	-173.4	6.2
O=C(NCc1ccc2c(c1)OCO2)c1cc([N+](=O)[O-])ccc1N1CCCCC1	11.3	-53.8	28.0	65.2*	42.2	29.7
O=C(O)c1ccc(C2NCC(c3ccccc3Cl)c3c2[nH]c2ccccc32)cc1 (configuration not stated)	-7.4	17.3	13.8	-4.1	3.4	.
Cn1c(C(=O)Nc2ccc3c(c2)OCCO3)cc2sccc21	2.1	-194.8	-91.3	-190.5	-142.1	-103.8
COc1ccc(CCN2CC(C(=O)NCc3nc4ccccc4n3C)CCC2=O)cc1 (configuration not stated)	-2.1	-5.1	-4.8	-22.9	5.3	.
CC(C)CC(=O)Nc1ccc2nn(-c3ccccc3)nc2c1	0.9	-157.6	-103.2	-182.7	-188.1	-111.5
